Bioassay records (PubChem)
SMN2 splice enh: SMN2 splice variant enhancement; HEK293 SMN2-luciferase splicing reporter, luminescence, 30-36 h; Potency, µM (doses to about 46.1 µM), inactives show at the top dose activity change, positive = activation, usual class: activators; 210,000 compounds, 2.8% hits; AID 1458; also: % of control where 0% means no effect; nearly all actives have a fitted effect of over 55% in size
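HEK293 cells carry an SMN2 […]–luciferase reporter in which exon 7 inclusion puts luciferase in frame. Cells were plated 10-12 h before compound addition, then incubated 30-36 h at 37C. ONE-Glo luminescence was read; sodium butyrate at 4.5 mM final served as control.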
FLuc counter: inhibits or activates purified firefly luciferase, miR-21 counter-screen; P08659; purified FLuc, Km substrates, luminescence inhibition; Potency, µM (series often up to 57.5 µM), for inactives: top-dose activity change, negative = inhibition, usual class: inhibitors; 360,000 compounds, 6.9% hits;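 also: plate controls were vehicle for no effect and reference inhibitor for full effect; nearly all actives have a fitted effect of over 55% in size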
Target sequence (P08659 whole entry, looked up): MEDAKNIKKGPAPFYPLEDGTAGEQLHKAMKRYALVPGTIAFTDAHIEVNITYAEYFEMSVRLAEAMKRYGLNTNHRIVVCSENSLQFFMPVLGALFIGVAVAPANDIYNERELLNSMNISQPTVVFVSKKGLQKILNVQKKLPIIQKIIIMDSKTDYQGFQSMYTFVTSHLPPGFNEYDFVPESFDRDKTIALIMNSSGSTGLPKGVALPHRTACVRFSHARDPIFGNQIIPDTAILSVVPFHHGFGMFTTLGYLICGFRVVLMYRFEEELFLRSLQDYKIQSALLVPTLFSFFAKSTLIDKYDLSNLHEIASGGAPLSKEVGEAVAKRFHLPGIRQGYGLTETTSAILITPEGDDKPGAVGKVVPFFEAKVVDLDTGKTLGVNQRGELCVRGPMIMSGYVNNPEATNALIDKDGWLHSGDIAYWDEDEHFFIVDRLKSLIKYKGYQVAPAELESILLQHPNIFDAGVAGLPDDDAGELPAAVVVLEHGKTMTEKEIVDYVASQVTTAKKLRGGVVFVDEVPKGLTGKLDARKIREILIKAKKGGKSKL
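Purified P. pyralis luciferase (10nM final) with 10uM D-luciferin and 10uM ATP (Km levels) in 50mM Tris acetate pH 7.5, 10mM Mg acetate, 0.01% Tween-20, 0.05% BSA; qHTS 6-point titration, ~60 µM downward; luminescence read.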
ELG1 genotox: induces genotoxicity in HEK293T cells with luciferase-tagged ELG1; Potency, µM (highest dose often 46 µM), for inactives: at the highest dose activity change, positive = activation, usual class: activators; 330,000 compounds, 1.3% hits; HEK293T ELG1-luciferase reporter, luminescence, 16 h; AID 504466; also: % of control where 0% means no effect; nearly all actives have a fitted effect of over 60% in size
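Genotoxic stress is detected as increased luminescence from luciferase-tagged ELG1 in HEK293T cells, measured with ONE-Glo after a 16 hr treatment at 37 °C.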
Luc counter: blocks Kinase-Glo luciferase, a counter-screen artifact | Potency, µM (top dose mostly 38.3 µM), for inactives: at the top dose activity change, negative = inhibition, most hits filed as inhibitors | Kinase-Glo luciferase, ATP luminescence, 8 min | 200,000 compounds, 0.28% hits; also: % is scaled to controls: 0 for no effect and ±100 for the full control effect; nearly all actives have a fitted effect of over 60% in size
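Kinase-Glo luciferase light output from ATP and luciferin was measured with 10 uM ATP, within the enzyme's linear range. Buffer: 50 mM imidazole pH 7.2, 50 mM KCl, 7 mM MgCl2, 0.01% Tween 20, 0.05% BSA; luminescence read after 8 min at ambient temperature.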
NPC1 prom act: activates the NPC1 promoter. Potency, µM (series often up to 9.22 µM), without a hit: at the highest dose activation, actives largely listed as activators. Huh7 NPC1 promoter luciferase reporter, 24 h. 320,000 compounds, 2.4% hits; also: % of control where 0% means no effect; nearly all actives have a fitted effect of over 60% in size
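In 1536-well qHTS, Huh7 cells harboring an NPC1 promoter–luciferase construct received compound for 24 h; activation was quantified by luminescence following luciferase reagent addition.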
Rab9 prom act: activates the Rab9 promoter | Huh7 Rab9 promoter-luciferase reporter, luminescence, 24 h | Potency, µM (top dose mostly 9.22 µM), for the others: top-dose activation, negative = inhibition, actives largely listed as activators | 320,000 compounds, 2.8% hits | AID 485297; also: % of control where 0% means no effect; nearly all actives have a fitted effect of over 60% in size
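Cell-based reporter: Huh7 stable for Rab9 promoter-driven luciferase, plated in reduced-serum medium with 10% FBS at 1500 cells/well, compound-treated 24 h at 37 °C, luminescence read after 10 min reagent.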
* marks the source's active call; other numbers are inactive results. Sampled rows, rich in hits. Any-hit rate of the full collection: about 7.5%. Calls follow the shape of the dose curve; as a rule, active = well fitted curve in the direction sought with a large enough effect; inconclusive = small, poorly fitted or top-dose-only effect, or another doubt; inactive = no such curve, though single readings can be large; an effect the other way counts as inactive or inconclusive. Potency is read from the fitted curve at half-maximal effect.

What do the screens show for `Cc1ccc(CNC(=O)c2oc3ccc(S(=O)(=O)N4CCOCC4)cc3c2C)cc1`?
SMN2 splice enh: 5.6µM*; FLuc counter: 3%; ELG1 genotox: -20%; Luc counter: -4%; NPC1 prom act: 0%; Rab9 prom act: -1%

How did C=CCn1c(SCCNC(C)=O)nc2cc(-c3ccccc3)sc2c1=O do in these assays?
FLuc counter: inconclusive; ELG1 genotox: 10%; NPC1 prom act: 7%; Rab9 prom act: 10%

How did COc1ccc(-n2cnc3cc(NCc4ccccn4)ccc32)cc1 do in these assays?
SMN2 splice enh: -8%; FLuc counter: 17µM*; ELG1 genotox: 7%; Luc counter: 1%; NPC1 prom act: 16%; Rab9 prom act: 22%

How did COc1ccc(S(N)(=O)=O)cc1C(=O)N(C)CC(=O)Nc1ccc(N2CCOCC2)cc1 do in these assays?
FLuc counter: inconclusive; ELG1 genotox: -1%; NPC1 prom act: 5%; Rab9 prom act: 10%

How did O=C(/C=C/c1ccncc1)c1ccc2c(c1)OCCO2 do in these assays?
FLuc counter: 12µM*; ELG1 genotox: 11%; Luc counter: -9%; NPC1 prom act: 1%; Rab9 prom act: -3%

Results for CC(C)CNC(=O)c1cc(-c2ccco2)on1 ?
SMN2 splice enh: inconclusive; FLuc counter: 13µM*; ELG1 genotox: inconclusive; Luc counter: -8%; NPC1 prom act: 4µM*; Rab9 prom act: 4µM*

How did O=C(NCc1ccco1)/C(=C/c1cccc(C(F)(F)F)c1)c1nc2ccccc2[nH]1 do in these assays?
SMN2 splice enh: -81%; FLuc counter: 4%; ELG1 genotox: -3%; Luc counter: 2%; NPC1 prom act: -3%; Rab9 prom act: -7%

Results for CCn1cnc2cc(NS(=O)(=O)c3ccc(OC)c(OC)c3)ccc21 ?
FLuc counter: -1%; ELG1 genotox: 0%; NPC1 prom act: 0%; Rab9 prom act: -2%

Results for CS(=O)(=O)c1ccccc1C(=O)Nc1cccc(-c2nc3ccccc3o2)c1 ?
FLuc counter: 11µM*; ELG1 genotox: -6%; NPC1 prom act: -4%; Rab9 prom act: -1%

Results for Nc1ccc(C(=O)Nc2nccs2)cc1 ?
SMN2 splice enh: 13µM*; FLuc counter: inconclusive; ELG1 genotox: inconclusive; Luc counter: -13%; NPC1 prom act: inconclusive; Rab9 prom act: 4µM*

Results for Cc1ccc2nc(Cl)c3cc(C(=O)NC4CCCCC4)sc3c2c1 ?
SMN2 splice enh: 6%; FLuc counter: -4%

How did Cc1cc(C(=O)N/N=C/c2ccncc2)c(C)o1 do in these assays?
FLuc counter: inconclusive; ELG1 genotox: 0%; NPC1 prom act: -3%; Rab9 prom act: 1%

How did O=C(O)c1ccc(/C=N/NC(=O)c2ccc3c(c2)OCCO3)cc1 do in these assays?
FLuc counter: 6.7µM*; ELG1 genotox: inconclusive; NPC1 prom act: 0%; Rab9 prom act: 1%

How did O=C(O)c1ccccc1C(=O)Nc1ccccn1 do in these assays?
SMN2 splice enh: -5%; FLuc counter: 3%; ELG1 genotox: 6%; Luc counter: 2%; NPC1 prom act: -8%; Rab9 prom act: 5%

Results for CN(C)CCNC(=O)c1ccc2nc(Cc3ccccc3)oc2c1 ?
FLuc counter: -6%

Results for Oc1c(-c2cc(-c3ccco3)[nH]n2)ccc2ccccc12 ?
SMN2 splice enh: 14µM*; FLuc counter: inconclusive; ELG1 genotox: inconclusive; Luc counter: -2%; NPC1 prom act: 3.2µM*; Rab9 prom act: 3.2µM*

How did O=S(=O)(Nc1ccc2c(c1)OCO2)c1ccccc1 do in these assays?
SMN2 splice enh: -7%; FLuc counter: 4%; ELG1 genotox: 3%; Luc counter: -3%; NPC1 prom act: -2%; Rab9 prom act: 1%

How did Cc1ccc2c(c1)/C(=N/O)CCS2 do in these assays?
SMN2 splice enh: -13%; FLuc counter: -1%; ELG1 genotox: -1%; Luc counter: -3%; NPC1 prom act: 0%; Rab9 prom act: -3%

How did CCS(=O)(=O)N1Cc2ccccc2CC1C(=O)Nc1nc(C)cs1 (configuration not stated) do in these assays?
SMN2 splice enh: 1%; FLuc counter: 19µM*; ELG1 genotox: inconclusive; Luc counter: 3%; NPC1 prom act: 26%; Rab9 prom act: inconclusive

Results for CC(C)(C)c1ccc(C(=O)NC(Cc2c[nH]c3ccccc23)C(=O)OCC(=O)c2ccc(Cl)cc2)cc1 (configuration not stated) ?
FLuc counter: -4%

How did COc1ccc(N2CCOCC2)c(NC(=O)c2ccc3c(c2)OCO3)c1 do in these assays?
FLuc counter: -15%; ELG1 genotox: 6%; NPC1 prom act: -2%; Rab9 prom act: -1%

Results for COCCCNC(=O)Cn1c(=O)n(-c2ccc(C)cc2)c(=O)c2c1c1cc(C)ccc1n2C ?
FLuc counter: 4%

How did COc1cc(NC(=O)Cn2c(=O)n(CC3CCC(C(=O)NCCc4ccccc4)CC3)c(=O)c3ccccc32)cc(OC)c1 (configuration not stated) do in these assays?
SMN2 splice enh: -2%; FLuc counter: 3%

How did CCc1ccc(C(=O)Nc2cc(C)ccc2F)s1 do in these assays?
SMN2 splice enh: inconclusive; FLuc counter: 19µM*; ELG1 genotox: 21%; Luc counter: -27%; NPC1 prom act: 0%; Rab9 prom act: 23%

What do the screens show for `Cc1ccc(C(=O)Nc2cccc(-c3nc4ncccc4o3)c2)cc1`?
FLuc counter: 13µM*; ELG1 genotox: -19%; NPC1 prom act: 29%; Rab9 prom act: 6%

Results for Cc1ccc(C)c(NC(=O)C(=O)NCCc2csc(-c3ccc(C(F)(F)F)cc3)n2)c1 ?
FLuc counter: 3%

What do the screens show for `O=C1C2C3C=CC(C3)C2C(=O)N1/N=C/c1ccc(-c2ccccc2[N+](=O)[O-])o1` (configuration not stated)?
SMN2 splice enh: inconclusive; FLuc counter: 19µM*; ELG1 genotox: 3%; Luc counter: -3%; NPC1 prom act: 17%; Rab9 prom act: 24%

What do the screens show for `Fc1ccccc1SCc1nnc(-c2ccccc2Br)o1`?
SMN2 splice enh: 2.8µM*; FLuc counter: 0.95µM*; ELG1 genotox: 2.9µM*; Luc counter: -8%; NPC1 prom act: 0.71µM*; Rab9 prom act: 0.35µM*

Results for CCn1c(C(=O)Nc2ccc(C)cc2C)cc2sc(Cl)cc21 ?
SMN2 splice enh: -33%; FLuc counter: -3%

How did COc1ccccc1/C=N/N1C(=O)c2cccc3cccc(c23)C1=O do in these assays?
SMN2 splice enh: 18%; FLuc counter: 0%; ELG1 genotox: 0%; Luc counter: 1%; NPC1 prom act: -3%; Rab9 prom act: -3%

How did O=C(N/N=C/c1ccc2c(c1)OCO2)c1cccnc1 do in these assays?
FLuc counter: 27µM*; ELG1 genotox: 24%; NPC1 prom act: 28%; Rab9 prom act: 13%

Results for O=C(NC1CCCCC1)C(=S)N1CCCC1 ?
SMN2 splice enh: -13%; FLuc counter: -1%; ELG1 genotox: 0%; Luc counter: -1%; NPC1 prom act: -3%; Rab9 prom act: -3%
